Test results published in PubChem BioAssay (Tox21).
Results filed as inconclusive are left out. Activity calls are given as the source filed them. Unless noted, calls follow the shape of the dose curve; as a rule, active = well fitted curve in the direction sought with a large enough effect in the repeat runs; inconclusive = weak or mixed curves; inactive = no such curve, though single readings can be large; an effect the other way counts as inactive or inconclusive.

Experiments:
[1] = qHTS assay to identify small molecule antagonists of the estrogen related receptor (ERR) signaling pathway from Tox21 library - cell viability counter screen (AID 1224834); also: nearly all actives have a fitted effect of over 30% in size
Outline: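 Counter screen run in ERR cells (2,000 cells/well): cells pre-incubated 6 h, then treated with compounds for 17.5 h at 37 C. Fluorescence was read 30 min after CellTiter-Fluor addition.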

[2] = molecular target: Luciferin 4-monooxygenase (Photinus pyralis) (UniProt P08659); experiment: qHTS assay to identify small molecule inhibitors of firefly luciferase (AID 1224835); also: nearly all actives have a fitted effect of over 25% in size
Outline: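 Inhibition of purified Photinus luciferase is measured by luminescence. Substrate levels (D-luciferin, ATP) sit at their KM values. Each compound is tested in a concentration series.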

[3] = qHTS assay to identify small molecule agonists of the constitutive androstane receptor (CAR) signaling pathway - cell viability counter screen (AID 1224836); also: nearly all actives have a fitted effect of over 45% in size
Outline: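 HepG2-CYP2B6-hCAR, 2500 cells/well, 4 h pre-incubation; cpd 15 conc + PK11195 0.75 uM final; 23 h, 37 C/5% CO2; CellTiter-Fluor, fluorescence.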

[4] = qHTS assay to identify small molecule antagonists of the constitutive androstane receptor (CAR) signaling pathway - cell viability counter screen (AID 1224837); also: nearly all actives have a fitted effect of over 45% in size
Outline: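 CITCO at 50 nM final was added alongside compounds (15 concentrations) to double-stable hCAR/CYP2B6-2.2kb HepG2 cells. Following 23 hr at 37 C, cell viability was quantified by CellTiter-Fluor fluorescence intensity.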

[5] = qHTS assay to identify small molecule antagonists of the estrogen related receptor signaling pathway with the pleiotropic PPARgamma coactivator (PGC) from Tox21 10K library - cell viability counter screen (AID 1224840; active = well fitted cell-killing curve with a large enough effect in the repeat runs, not every such curve was filed as active; also: nearly all actives have a fitted effect of over 40% in size)
Outline: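 Readout: fluorescence intensity from CellTiter-Fluor after 30 min at 37 C/5% CO2. Preceded by 17.5 h treatment of PGC/ERR cells with DMSO-dissolved compounds, added 6 h post-seeding.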

[6] = molecular target: Thyrotropin receptor (Homo sapiens) (UniProt P16473); experiment: qHTS assay to identify small molecule agonists of the thyroid stimulating hormone receptor (TSHR) signaling pathway (AID 1224843; calls by dose curve; also: nearly all actives have a fitted effect of over 45% in size)
Outline: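 A cell-based cAMP HTRF format was run in TSHR-transfected HEK293 cells, 800 per well. Treatment: 30 min, room temperature. Detection: 1 h with labelled cAMP and anti-cAMP cryptate. Concentration-response over 15 points, three replicates.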

[7] = qHTS assay to identify small molecule agonists of the hypoxia (HIF-1) signaling pathway - cell viability counter screen (AID 1224844; calls by dose curve; also: nearly all actives have a fitted effect of over 50% in size)
Outline: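 In this counter screen, HRE-bla ME-180 cell viability after 17 hrs of compound exposure at 37C was read by CellTiter-Glo luminescence, multiplexed with the beta-lactamase reporter measurement.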

[8] = qHTS assay to identify small molecule agonists of H2AX (AID 1224845; active = well fitted activation curve with a large enough effect in the signal ratio in the repeat runs, not every such curve was filed as active; the % refers to the signal ratio)
Outline: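 Phospho-H2AX Ser139 measured by HTRF (ex 320 nm; em 665 and 620 nm) after 24 hr antibody incubation. Compounds, 15 concentrations, 0.76% DMSO, were applied to CHO-K1 cells for 3hr at 37C before lysis.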

[9] = qHTS assay to identify small molecule agonists of the hypoxia (HIF-1) signaling pathway (AID 1224846; active = well fitted activation curve with a large enough effect in the signal ratio in the repeat runs, not every such curve was filed as active; the % refers to the signal ratio)
Outline: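 ME-180 HRE-bla reporter cells; compounds in DMSO, 17 h at 37C; read-out beta-lactamase via CCF4-AM FRET.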

[10] = qHTS assay to identify small molecule agonists of H2AX - cell viability counter screen (AID 1224847; calls by dose curve;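 also: wild-type CHO-K1 cells; top concentration of the series differs between compounds; nearly all actives have a fitted effect of over 30% in size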)
Outline: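 Cells plated first: CHO-K1, 1000 per well in 10% FBS medium, incubated overnight at 37C. Then 15-point compound titration added (final DMSO 0.76%) for 3 hr. Finally CellTiter-Glo added and luminescence read.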

[11] = qHTS RealTime-Glo MT Cell Viability Assay in HepG2 cells - 24 hour (AID 1224867); also: nearly all actives have a fitted effect of over 50% in size
Outline: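 Compound treatment began 5 h after plating HepG2 cells (600/well) with NanoLuc luciferase and prosubstrate. Plates stayed at 37 C for 40 h; luminescence was captured at six time points, 0 h through 40 h.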

[12] = qHTS RealTime-Glo MT Cell Viability Assay in HEK293 cells - 32 hour (AID 1224868); also: top concentration of the series differs between compounds; nearly all actives have a fitted effect of over 50% in size
Outline: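 Quantitative high-throughput screen of the Tox21 10K library in HEK293: cells and RealTime-Glo reagents plated together, compound added at 5 h, luminescence monitored through 40 h at 37 C.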

[13] = A CellTox Green Cytotoxicity Assay to monitor cytotoxicity in HEK293 cells - 0 hour (AID 1224869); also: nearly all actives have a fitted effect of over 50% in size
Outline: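 Real-time, in one plate: 600 HEK293 cells/well with dead-cell DNA dye, pinned compound after 5 h, 37 C incubation over 40 h; viable cells give no appreciable fluorescence.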

[14] = qHTS RealTime-Glo MT Cell Viability Assay in HepG2 cells - 40 hour (AID 1224870); also: nearly all actives have a fitted effect of over 50% in size
Outline: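 Real-time viability: cells seeded at 600 per well together with NanoLuc and cell-permeant prosubstrate, compounds added after 5 h incubation. Luminescence tracked at 0, 8, 16, 24, 32 and 40 h of exposure.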

[15] = molecular target: Nuclear receptor subfamily 1 group I member 3 (Homo sapiens) (UniProt Q14994); experiment: qHTS assay to identify small molecule antagonists of the constitutive androstane receptor (CAR) signaling pathway (AID 1224838); also: nearly all actives have a fitted effect of over 40% in size
Outline: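 Inhibition of CITCO-driven (50 nM final) CYP2B6 reporter expression is measured in HepG2 cells stably carrying hCAR. Fifteen compound concentrations are applied for 24 h at 37 C, followed by luciferase luminescence.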

[16] = molecular target: Nuclear receptor subfamily 1 group I member 3 (Homo sapiens) (UniProt Q14994); experiment: qHTS assay to identify small molecule agonists of the constitutive androstane receptor (CAR) signaling pathway (AID 1224839); also: nearly all actives have a fitted effect of over 15% in size
Outline: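 HepG2-CYP2B6-hCAR cells, 2500/well, 4 h pre-incubation; compounds 15 conc.; PK11195 0.75 uM final; 24 h, 37 C/5% CO2; ONE-Glo luciferase read.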

[17] = qHTS assay to identify small molecule antagonists of the estrogen related receptor signaling pathway with the pleiotropic PPARgamma coactivator (PGC) from Tox21 10K library (AID 1224841; call rule not given here)
Outline: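 One-Glo luminescence, measured after half an hour at room temperature, quantified reporter output of PGC/ERR cells. These had been plated at 2,000 per well, incubated 6 h, dosed with compounds in DMSO, then kept 18 h at 37 C.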

[18] = qHTS assay to identify small molecule antagonists of the estrogen related receptor (ERR) signaling pathway from Tox21 library (AID 1224848); also: nearly all actives have a fitted effect of over 50% in size
Outline: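 ERR cell line, 2,000 cells/well. 6 h settle, then compound (DMSO) added; 18 h at 37 C; ONE-Glo luminescence after 30 min RT.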

[19] = qHTS assay to identify small molecule agonists of the estrogen related receptor (ERR) signaling pathway from Tox21 library (AID 1224849; calls by dose curve; also: nearly all actives have a fitted effect of over 15% in size); settings: ERR reporter cell line, ONE-Glo luciferase, 18 h; at 92.4 µM (top of the series) unless noted
Outline: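 Luciferase activity in ERR pathway reporter cells served as the agonist readout; exposure lasted 18 h at 37 C, with ONE-Glo detection after 30 min at room temperature.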

[20] = qHTS assay to identify small molecule agonists of the estrogen related receptor signaling pathway with the pleiotropic PPARgamma coactivator (PGC) from Tox21 10K library (AID 1224842); also: nearly all actives have a fitted effect of over 15% in size
Outline: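 Luminescence from One-Glo (30 min, room temperature) measured after PGC/ERR cells had 18 h at 37 C with pinned compound (23 nL in DMSO). Cells had been seeded at 2,000 per well and pre-incubated 6 h.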
% is scaled to controls: 0 for no effect and ±100 for the full control effect.

Chain of Nuclear receptor subfamily 1 group I member 3 (Homo sapiens) (Q14994 whole entry, looked up): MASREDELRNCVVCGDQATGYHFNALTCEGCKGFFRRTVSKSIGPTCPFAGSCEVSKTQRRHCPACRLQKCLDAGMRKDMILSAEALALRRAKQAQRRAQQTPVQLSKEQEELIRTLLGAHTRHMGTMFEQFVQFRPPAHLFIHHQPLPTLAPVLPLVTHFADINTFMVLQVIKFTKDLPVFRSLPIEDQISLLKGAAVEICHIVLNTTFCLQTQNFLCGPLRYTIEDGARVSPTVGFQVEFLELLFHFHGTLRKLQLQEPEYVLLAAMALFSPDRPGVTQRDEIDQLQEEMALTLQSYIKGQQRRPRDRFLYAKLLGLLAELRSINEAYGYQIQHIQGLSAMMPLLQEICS
Chain of Thyrotropin receptor (Homo sapiens) (P16473 whole entry, looked up): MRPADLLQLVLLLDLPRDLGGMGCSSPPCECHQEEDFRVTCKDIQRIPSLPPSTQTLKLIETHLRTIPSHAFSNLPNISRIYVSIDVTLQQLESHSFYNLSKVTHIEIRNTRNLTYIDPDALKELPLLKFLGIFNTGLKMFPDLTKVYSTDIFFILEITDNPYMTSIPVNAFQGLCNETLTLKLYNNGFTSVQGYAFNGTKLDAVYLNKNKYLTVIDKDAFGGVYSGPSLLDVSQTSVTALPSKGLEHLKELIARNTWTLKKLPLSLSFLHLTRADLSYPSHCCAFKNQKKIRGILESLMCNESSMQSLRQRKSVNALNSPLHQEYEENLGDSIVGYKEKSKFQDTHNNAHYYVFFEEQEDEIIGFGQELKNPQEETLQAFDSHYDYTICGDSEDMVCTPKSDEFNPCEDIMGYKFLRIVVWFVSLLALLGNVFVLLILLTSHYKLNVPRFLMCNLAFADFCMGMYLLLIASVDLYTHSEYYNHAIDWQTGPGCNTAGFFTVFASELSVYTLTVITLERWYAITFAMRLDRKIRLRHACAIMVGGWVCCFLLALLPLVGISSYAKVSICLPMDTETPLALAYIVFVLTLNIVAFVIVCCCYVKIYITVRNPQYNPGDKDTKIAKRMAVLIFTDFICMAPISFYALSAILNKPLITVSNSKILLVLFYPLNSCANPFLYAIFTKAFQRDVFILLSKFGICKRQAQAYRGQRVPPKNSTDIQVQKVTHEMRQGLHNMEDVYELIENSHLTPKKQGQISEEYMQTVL
Chain of Luciferin 4-monooxygenase (Photinus pyralis) (P08659 whole entry, looked up): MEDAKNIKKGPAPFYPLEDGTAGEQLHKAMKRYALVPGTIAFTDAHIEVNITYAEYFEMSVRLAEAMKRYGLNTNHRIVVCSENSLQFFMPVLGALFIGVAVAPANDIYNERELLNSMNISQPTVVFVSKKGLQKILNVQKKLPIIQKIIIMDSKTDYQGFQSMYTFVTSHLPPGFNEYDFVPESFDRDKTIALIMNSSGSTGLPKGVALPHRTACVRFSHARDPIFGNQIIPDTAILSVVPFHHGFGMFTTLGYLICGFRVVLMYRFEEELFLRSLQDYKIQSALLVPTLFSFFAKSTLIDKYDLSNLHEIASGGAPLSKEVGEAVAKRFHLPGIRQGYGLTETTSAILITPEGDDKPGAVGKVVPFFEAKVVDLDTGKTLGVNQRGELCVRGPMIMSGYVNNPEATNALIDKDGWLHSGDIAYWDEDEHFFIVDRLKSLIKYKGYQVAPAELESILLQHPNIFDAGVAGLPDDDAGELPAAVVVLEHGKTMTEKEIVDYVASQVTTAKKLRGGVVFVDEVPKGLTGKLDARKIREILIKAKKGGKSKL

Nc1c(CC(=O)O)cccc1C(=O)c1ccc(Br)cc1
inactive: Potency [1] | Potency [2] | Potency [3] | Potency [4] | Potency [5] | Potency [6] | Potency [7] | Potency [8] | Potency [9] | Potency [10] | Potency [11] | Potency [12] | Potency [13] | Potency [14]

O=C(CS)Nc1ccccc1
inactive: Potency [1] | Potency [2] | Potency [3] | Potency [4] | Potency [6] | Potency [7] | Potency [9] | Potency [10] | Potency [11] | Potency [12] | Potency [13] | Potency [14]

CCn1cc(C(=O)O)c(=O)c2cnc(N3CCNCC3)nc21
inactive: Potency [1] | Potency [2] | Potency [3] | Potency [15] | Potency [16] | Potency [17] | Potency [7] | Potency [8] | Potency [10] | Potency [18] | activity change, positive = activation [19] 2.22% [at 42.5 µM] | Potency [11] | Potency [12] | Potency [13] | Potency [14]

CN1CCN(C(c2ccccc2)c2ccccc2)CC1
inactive: Potency [1] | Potency [2] | Potency [3] | Potency [4] | Potency [5] | Potency [6] | Potency [8] | Potency [10] | Potency [11] | Potency [12] | Potency [13] | Potency [14]

C[C@@H](c1ncncc1F)C(O)(Cn1cncn1)c1ccc(F)cc1F (stereo not given in full)
inactive: Potency [1] | Potency [2] | Potency [3] | Potency [4] | Potency [17] | Potency [20] | Potency [6] | Potency [7] | Potency [8] | Potency [9] | Potency [10] | Potency [18] | activity change, positive = activation [19] -0.316% [at 42.5 µM] | Potency [11] | Potency [12] | Potency [13] | Potency [14]

CN1Cc2cc(C(=O)N3CCC(C4CCNCC4)CC3)ccc2NC(CC(=O)O)C1=O (stereo not given)
inactive: Potency [1] | Potency [2] | Potency [3] | Potency [15] | Potency [16] | Potency [5] | Potency [17] | Potency [6] | Potency [7] | Potency [8] | Potency [9] | Potency [10] | Potency [18] | activity change, positive = activation [19] 1.47% [at 42.5 µM] | Potency [11] | Potency [12] | Potency [13] | Potency [14]

CC(COCCO)OCCO (stereo not given)
inactive: Potency [1] | Potency [2] | Potency [3] | Potency [4] | Potency [5] | Potency [17] | Potency [6] | Potency [8] | Potency [9] | Potency [10] | Potency [18] | activity change, positive = activation [19] 0.277% | Potency [11] | Potency [12] | Potency [13] | Potency [14]

CCCCC
inactive: Potency [1] | Potency [2] | Potency [3] | Potency [4] | Potency [6] | Potency [7] | Potency [8] | Potency [9] | Potency [10] | Potency [11] | Potency [12] | Potency [14]

Cc1ccccc1S(=O)(=O)O
inactive: Potency [1] | Potency [2] | Potency [3] | Potency [4] | Potency [6] | Potency [7] | Potency [8] | Potency [9] | Potency [10] | Potency [11] | Potency [12] | Potency [13] | Potency [14]

CC[N+](C)(CC)CCOC(=O)C(O)(c1ccccc1)C1CCCCC1 (stereo not given)
inactive: Potency [1] | Potency [2] | Potency [3] | Potency [4] | Potency [5] | Potency [20] | Potency [6] | Potency [7] | Potency [8] | Potency [9] | Potency [10] | Potency [18] | activity change, positive = activation [19] -2.02% [at 42.5 µM] | Potency [11] | Potency [12] | Potency [13] | Potency [14]

CCCCCCCCO[C@@H]1O[C@H](CO)[C@@H](O)[C@H](O)[C@H]1O
inactive: Potency [1] | Potency [2] | Potency [3] | Potency [4] | Potency [5] | Potency [6] | Potency [7] | Potency [9] | Potency [10] | Potency [11] | Potency [12] | Potency [13] | Potency [14]

Cc1cc(C(=O)O)ccc1[N+](=O)[O-]
inactive: Potency [1] | Potency [2] | Potency [3] | Potency [4] | Potency [5] | Potency [6] | Potency [8] | Potency [9] | Potency [10] | Potency [11] | Potency [12] | Potency [13] | Potency [14]

O=C1OC(=O)C2C3C=CC(C3)C12 (stereo not given)
inactive: Potency [1] | Potency [2] | Potency [3] | Potency [4] | Potency [5] | Potency [7] | Potency [8] | Potency [9] | Potency [10] | Potency [11] | Potency [12] | Potency [13] | Potency [14]

c1ccc(C(O[C@H]2CCCN(CCc3ccc4c(c3)OCO4)C2)c2ccccc2)cc1
inactive: Potency [1] | Potency [2] | Potency [3] | Potency [4] | Potency [5] | Potency [6] | Potency [8] | Potency [9] | Potency [11] | Potency [13] | Potency [14]

NCC(=O)CCC(=O)O
inactive: Potency [1] | Potency [2] | Potency [3] | Potency [4] | Potency [5] | Potency [6] | Potency [10] | Potency [11] | Potency [12] | Potency [13] | Potency [14]

CCCCCCCC#N
inactive: Potency [1] | Potency [2] | Potency [3] | Potency [4] | Potency [17] | Potency [6] | Potency [9] | Potency [10] | Potency [18] | activity change, positive = activation [19] 2.85% | Potency [11] | Potency [12] | Potency [13] | Potency [14]

CCOC(=O)C(O)c1ccccc1 (stereo not given)
inactive: Potency [1] | Potency [2] | Potency [3] | Potency [15] | Potency [16] | Potency [5] | Potency [17] | Potency [20] | Potency [6] | Potency [7] | Potency [8] | Potency [9] | Potency [10] | Potency [18] | activity change, positive = activation [19] 3.78% [at 42.5 µM] | Potency [11] | Potency [12] | Potency [13] | Potency [14]
